# Assay results: PubChem BioAssay (NCI)
# Compounds without any hit were thinned out: in the full panel of roughly 83,000, 20% have a hit.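 Single-dose data. Exposure time 48 hours. Values below 10 considered active.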 Activity calls are given as the source filed them.
# Tested on: CAKI-1 renal
# Assay: NCI-60 one-dose screen, 48 h (100 = growth as untreated, 0 = no growth, -100 = all killed)
# Details: 10 µM
row,SMILES,growth
1,COc1ccc2[nH]c(O)c(N=NC(=O)c3cc(-c4ccc(C)cc4)nc4ccccc34)c2c1,95.5% (inactive)
2,COc1ccc(CN2[C@H](C(=O)NCc3ccc(C(=O)NO)cc3)Cc3c([nH]c4ccccc34)[C@H]2C2CC2)cc1,72.3% (inactive)
3,COc1ccc(C2N(c3ccc(Br)cc3)N=C(C(C)=O)N2[C@H]2[C@H](OC(C)=O)O[C@H](COC(C)=O)[C@@H](OC(C)=O)[C@@H]2OC(C)=O)cc1 (stereo partly drawn),70.8% (inactive)
4,CN(CCF)c1ccc(/C=C/C(=O)c2ccc(N)cc2O)cc1,60.4% (inactive)

# Tested on: A498 renal
# Assay: as above
# Details: 10 µM
row,SMILES,growth
1,Cc1ccc(/C=C/C(=O)c2ccc(NC(=O)CSc3nnc(-c4c[nH]c5ccccc45)n3-c3ccccc3)cc2)cc1,111% (inactive)
2,CCCn1c(O)c(N=Nc2nc(-c3cc4ccccc4oc3=O)cs2)c2cc(Br)ccc21,130% (inactive)
3,COc1ccc2[nH]c(=O)c(CSc3nccc(-c4ccc(Cl)cc4)n3)cc2c1,45.5% (inactive)
4,COc1cc(/C=C/C(=O)c2cc(OC)c(OC)c(OC)c2)ccc1Oc1nc(Nc2ccc(F)cc2)nc(N(C)C)n1,-1.01% (active)
5,c1ccc(C(=C(c2ccc(OCCN3CCCCC3)cc2)c2ccc(OCCN3CCCCC3)cc2)C2CCCC2)cc1,102% (inactive)
6,Cc1ccc(/C=C(\C#N)n2nnc3c(F)cccc32)cc1,71.8% (inactive)
7,O=C1Nc2ccc(F)cc2/C1=C/c1cccc(OCc2ccccn2)c1,87.3% (inactive)
8,Cc1ccc(-c2cc(C(=O)N=Nc3c(O)[nH]c4ccc(Br)cc34)c3ccccc3n2)cc1,125% (inactive)
9,Cc1cc(C)nc(NS(=O)(=O)c2ccc(N/C(N)=N/c3nccc(-c4ccccc4)n3)cc2)n1,71.2% (inactive)
10,COc1ccc(NC(=O)Nc2ccc(OCC(=O)N=Nc3c(O)[nH]c4ccc([N+](=O)[O-])cc34)cc2)cc1,101% (inactive)
11,COc1ccc(-c2nc(Nc3ccccc3S(N)(=O)=O)c3ccccc3n2)cc1,92% (inactive)
12,CCCCCc1ccc(S(=O)(=O)N(C(C)=O)c2cc(-c3csc(N(C)C(C)=O)n3)ccc2N2CCN(C)CC2)cc1,123% (inactive)
13,NS(=O)(=O)c1ccc(N=Nc2c(O)n(CC(=O)Nc3ccccc3Br)c3ccccc23)cc1,94.1% (inactive)
14,CN(C)c1nc(NCCNS(=O)(=O)c2ccc(C(=O)/C=C/c3ccccc3)cc2)nc(Nc2ccc(F)cc2)n1,61.1% (inactive)
15,CC1=C2C(=C[C@@](C)(COCOCCCl)[C@@H]2O)C(=O)[C@](C)(O)C12CC2,-31.5% (active)
16,COC[C@@H](CC(C)C)N=C1NC(=O)/C(=C/c2ccc3ncoc3c2)N1,-9.51% (active)
17,CC1=C2C(=C[C@@](C)(CO)[C@@H]2O)/C(=N\N)[C@](C)(O)C12CC2,-27.8% (active)
18,CN1CCc2c(sc3ncnc(N/N=C/c4ccc5ccccc5c4)c23)C1,106% (inactive)
19,Cc1cccc(-c2nc(Nc3ccccc3C(=O)O)c3ccccc3n2)c1,47.6% (inactive)
20,COc1ccc2[nH]c(O)c(N=NC(=O)COc3ccc(NC(=O)Nc4ccc(Cl)cc4)cc3)c2c1,135% (inactive)
21,CN1CCN(Cc2ccc(NC(=O)c3cncc(C#Cc4cnc5ccc(N[C@H]6CCOC6)nn45)c3)cc2C(F)(F)F)CC1,-94.7% (active)
22,N#Cc1c(Cl)nc(SCc2ccc(F)cc2)nc1-c1ccc(F)cc1,115% (inactive)
23,CONC[C@]1(C)C=C2C(=O)[C@](C)(O)C3(CC3)C(C)=C2[C@H]1O,-29.7% (active)
24,CCCCOc1ccc(Nc2nc3ccccc3nc2Nc2ccc(OCCCC)cc2)cc1,105% (inactive)
25,C=C1CCC2C3(C)COC(c4cccc(F)c4)OC3CCC2(C)C1CC(O)C1=CCOC1=O (stereo not drawn),125% (inactive)
26,COc1ccc(/C=N/N=C(\C)c2ccc3c(c2)Nc2ccccc2S3)cc1O,75.5% (inactive)
27,O=S(=O)(Nc1ncccn1)c1ccc(-n2c(-c3ccc(Br)cc3)nc(-c3ccccc3)c2-c2ccccc2)cc1,-1.34% (active)
28,C[C@H]1[C@H](C)CC[C@]2(COC(=O)CCC(=O)NCC#CCN3CCNCC3)CC[C@]3(C)C(=CC[C@@H]4[C@@]5(C)CCCNC(C)(C)[C@@H]5CC[C@]43C)[C@H]12,111% (inactive)
29,CN1CCN(Cc2ccc(C(=O)Nc3cccc(Nc4ccc5c(O)cccc5n4)c3)cc2C(F)(F)F)CC1,-33.2% (active)
